Compound activity (PubChem BioAssay)
AmpC inh no detg: blocks E. coli AmpC beta-lactamase in detergent-free assay; P00811; AmpC nitrocefin hydrolysis, absorbance 480 nm, 0.0001% Triton; 0.52% of 330,000 active; Potency, µM (doses to about 57.1 µM), for inactives: at the top dose activity change, negative = inhibition, hits mostly inhibitors;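 further: plate controls were no compound for no effect and no enzyme for full effect; nearly all actives have a fitted effect of over 20% in size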
Target sequence (P00811 whole entry, looked up): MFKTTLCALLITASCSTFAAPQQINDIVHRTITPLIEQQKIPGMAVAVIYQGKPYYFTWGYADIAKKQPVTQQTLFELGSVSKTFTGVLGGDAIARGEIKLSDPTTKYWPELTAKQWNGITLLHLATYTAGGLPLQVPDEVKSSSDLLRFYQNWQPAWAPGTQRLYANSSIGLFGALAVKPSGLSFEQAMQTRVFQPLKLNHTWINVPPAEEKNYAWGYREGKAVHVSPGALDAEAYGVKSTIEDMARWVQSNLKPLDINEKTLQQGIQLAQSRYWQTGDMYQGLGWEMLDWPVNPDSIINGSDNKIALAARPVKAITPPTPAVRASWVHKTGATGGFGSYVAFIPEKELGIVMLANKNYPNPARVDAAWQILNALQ
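20 mM phosphate pH 7.0 + 0.01% (detergent screen) or 0.0001% Triton X-100; 5.3 nM AmpC reagent; cpd preinc 15 min RT; nitrocefin (800 uM stock) to start; A480 q20 s × 4 min; Activity was normalised to no-enzyme and no-compound control wells.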
AMA1 RON2 block: inhibitors of Plasmodium falciparum AMA1-RON2 interaction | Potency, µM (doses to about 58.2 µM), inactives show at the top dose activity change, negative = inhibition, hits mostly inhibitors | AlphaScreen AMA1-biotinylated RON2 peptide binding | 0.2% of 360,000 active;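 further: 0% = vehicle wells and -100% = peptide control; nearly all actives have a fitted effect of over 45% in size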
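AMA1 (3D7) with his tag at 25 nM final met compounds first, then biotinylated RON2 peptide at 25 nM; detection used donor plus acceptor beads, 10 µg/mL apiece, read by AlphaScreen after 30 min at room temperature.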
Sm TGR block: inhibitors of Schistosoma mansoni thioredoxin glutathione reductase. Q962Y6. purified TGR, DTNB reduction, TNB absorbance 405 nm. Potency, µM (highest dose often 114 µM), for inactives: at the top dose activity change, negative = inhibition, hits mostly inhibitors. 3% of 360,000 active. AID 485364; further: nearly all actives have a fitted effect of over 60% in size
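Kinetic colorimetric format: TGR-catalysed, NADPH-driven DTNB reduction monitored via TNB absorbance. Enzyme dispensed at 20 nM; compound exposure 15 min at room temperature before reaction start.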
RE007 growth inh: less growth of the S. pombe RE007 Vpr strain; S. pombe RE007 Vpr strain, BacTiter-Glo ATP luminescence, 24 h; Potency, µM (highest dose often 92.2 µM), for the others: at the highest dose activity change, negative = less growth, actives largely listed as inhibitors; 0.21% of 360,000 active; active means well fitted falling curve with a large enough effect; inconclusive means small, poorly fitted or top-dose-only effect; inactive means no such curve, though single readings can be large or run the other way; further: nearly all actives have a fitted effect of over 50% in size
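Fission yeast strain RE007, carrying one chromosomally integrated HIV-1 vpr copy, was seeded at OD 0.01 in PMG+AL medium with 23 nL pinned compound. After 24 h at 30 °C and 99% humidity, viability was read by BacTiter-Glo luminescence.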
AmpC inh detg: inhibitors of E. coli AmpC beta-lactamase with detergent. 0.041% of 370,000 active. AmpC hydrolysis of nitrocefin, absorbance 480 nm, 0.01% Triton. Potency, µM (doses to about 114 µM), inactives show at the top dose activity change, negative = inhibition, usual class: inhibitors. P00811;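 further: 0% = no-compound wells and -100% = no-enzyme wells; nearly all actives have a fitted effect of over 25% in size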
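20 mM phosphate pH 7.0 + 0.01% (detergent screen) or 0.0001% Triton X-100; 5.3 nM AmpC reagent; cpd preinc 15 min RT; nitrocefin (800 uM stock) to start; A480 q20 s × 4 min; Activity was normalised to no-enzyme and no-compound control wells.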
An asterisk follows results filed as active; ? = inconclusive; / = not tested or not shown; [ ] = another dose, or the depositor's remark. The list is not random: actives were taken first. Their share in the collection is about 3.2%. Unless noted, the call rests on the fitted dose curve; in most records, active means well fitted curve in the direction sought with a large enough effect; inconclusive means small, poorly fitted or top-dose-only effect, or another doubt; inactive means no such curve, though single readings can be large; an effect the other way counts as inactive or inconclusive. Unless noted, on the % scale 0 is the no-effect control and ±100 the full control effect; potency means the concentration at half of the fitted maximal effect.

SMILES	AmpC inh no detg	AMA1 RON2 block	Sm TGR block	RE007 growth inh	AmpC inh detg
CC(=O)Nc1ccc(S(=O)(=O)/N=C2/NC(=O)/C(=C\c3ccco3)S2)cc1	-36%	0%	14µM*	23%	2%
C/C(=C\c1ccccc1)C1Nc2cccc3cccc(c23)N1	-14%	/	13µM*	/	6%
O=c1[nH]c2ccc(Br)cc2o1	/	4%	/	-13%	/
CC(=O)N1CCCC1c1nc2ccccc2n1Cc1cccc(Cl)c1 (stereo not given)	/	/	-114%	/	-1%
CCCCNC(=O)COC(=O)c1c2c(nc3ccccc13)/C(=C/c1cccs1)CC2	25µM*	37%	-13%	27%	-5%
CCOc1ccc(C(=O)Nc2ccc3oc(-c4ccc(C)cc4C)nc3c2)cc1Br	/	/	4%	/	11%
CN1C(=O)C(Cc2c[nH]c3ccccc23)C(=O)N(C)C1=O	13%	/	14µM*	/	?
CCOc1ccccc1Nc1nnc(-c2cc3cc(OC)ccc3oc2=O)s1	/	/	3%	/	5%
CC1=NOC2(C1)N(C)c1ccccc1C2(C)C (stereo not given)	-3%	1%	-9%	7%	2%
CCN1c2ccccc2-c2nc(SCC(=O)NCc3ccc(C)cc3)ncc2S1(=O)=O	/	/	12%	/	3%
O=S(NCc1ccccc1)C12CC3CC(CC(C3)C1)C2 (stereo not given)	24%	-1%	3%	-5%	?
COc1ccc(CCNC(=O)c2noc(C(C)C)c2[N+](=O)[O-])cc1OC	-7%	0%	35µM*	-6%	1%
CN(C)CCNS(=O)(=O)c1ccc(N2CCN(c3ccc(F)cc3)CC2)c([N+](=O)[O-])c1	143%	-22%	1%	2%	-16%
CCCCOc1ccc(C(=O)NCC(=O)NCCOc2ccccc2)cc1	35µM*	-5%	7%	5%	?
Cc1cccc(N2CCN(S(=O)(=O)c3ccc4oc(=O)c5ncn(C)c5c4c3)CC2C)c1 (stereo not given)	/	/	-2%	/	7%
CCOCCCNC(=O)c1ccc(Cn2c(=O)c3cccn3c3cccnc32)cc1	/	/	3%	/	17%
COc1ccc(N2C(=O)CC(Sc3nc4ccccc4s3)C2=O)cc1OC (stereo not given)	60%	73%	8.9µM*	-25%	7%
COc1ccc(Cn2c(C)ccc2C)cc1	-9%	-9%	32µM*	-3%	?
Cc1ccc2nc(-c3ccc(Cl)c(NC(=O)c4cccc([N+](=O)[O-])c4C)c3)oc2c1	/	/	-5%	/	-2%
O=C1OC(Nc2nc(-c3ccc(F)cc3)cs2)c2ccccc21 (stereo not given)	-39%	0%	4µM*	5%	-9%
Cc1ccc(S(=O)(=O)NNC(=O)C(=O)NNS(=O)(=O)c2ccc(C)cc2)cc1	-25%	75%	0%	?	6%
Cc1ccc([N+](=O)[O-])cc1-c1ccc(/C=C(\C#N)c2[nH]nc(N)c2C#N)o1	32µM*	-2%[11.6 µM]	-9%	3%	2%
O=C(c1ccco1)[C@@H]1[C@@H]2C(=O)N(c3ccc(F)cc3)C(=O)[C@@H]2C2c3ccccc3C=CN21 (stereo not given in full)	-4%	/	22µM*	/	-11%
CC(=O)c1cccc(NC2c3ncccc3C(=O)N2Cc2ccco2)c1 (stereo not given)	0%	-2%	?	4%	0%
CSc1nnc(C)c(=O)n1COC(=O)/C=C/c1ccccc1	9%	-6%	?	22%	2%
SMILES	AmpC inh no detg	AMA1 RON2 block	Sm TGR block	RE007 growth inh	AmpC inh detg
Cc1ccc(S(=O)(=O)c2nc(-c3ccccc3F)oc2NCc2ccccc2)cc1	/	/	48%	/	15%
COc1ccc(CNC(=O)CCc2c(C)nc3c4cccnc4nn3c2C)cc1	/	/	3%	/	13%
CCCNC(=O)C1Cc2cc(S(=O)(=O)N3CCCCCC3)ccc2N1C(C)=O (stereo not given)	/	/	3%	/	-9%
Oc1c(C(c2ccccn2)N2CCC(Cc3ccccc3)CC2)cc(Cl)c2cccnc12 (stereo not given)	-7%	-38%	3.5µM*	?	1%
N=C1C(c2nc3ccccc3s2)=C(O)CN1NC(=O)c1c[nH]c2ccccc12	16µM*	-16%	/	-4%	0%
CC(C)C1NC(C(=O)O)Cc2c1[nH]c1ccccc21 (stereo not given)	-21%	8%	?	-17%	?
COc1ccccc1N(CC(=O)NCCSCc1ccco1)S(=O)(=O)c1ccccc1	-3%	-22%	50µM*	-10%	?
c1ccc(Cn2c(SCc3nc4ccccc4s3)nnc2-c2ccco2)cc1	-30%	?	13µM*	-13%	-5%
O=C(C1=C[C@H](c2ccccc2)C[C@H](OCc2ccc(CO)cc2)O1)N1CCN(Cc2ccccc2)CC1	130%	-2%	28µM*	-22%	0%
O=c1c2ccccc2nc(/C=C/c2ccc([N+](=O)[O-])o2)n1-c1ccc(O)cc1	-28%	-3%	?	1%	-2%
CC1(c2nnc(-c3ccc(Cl)cc3)o2)CC(c2ccc([N+](=O)[O-])cc2)=NO1 (stereo not given)	-4%	-6%	-10%	-18%	-7%
CCCC(O)c1nc2ccccc2n1Cc1ccccc1OC (stereo not given)	/	/	-16%	/	-3%
Cc1oc(-c2ccccc2Cl)nc1CS(=O)(=O)CC(=O)NCc1ccc(F)cc1	/	/	45µM*	/	5%
Cc1ccc(NC(=O)c2noc(C(C)C)c2[N+](=O)[O-])cc1	0%	7%	40µM*	-4%	3%
CCCCc1nc(S(=O)(=O)c2ccc(Cl)cc2)c(N2CCOCC2)o1	-23%	2%	7.9µM*	13%	-1%
COc1cc(C2CC(=O)Oc3c(C(CCN4CCN(c5ccccc5)CC4)c4ccc(N(C)C)cc4)c(OC)cc(OC)c32)cc(OC)c1OC (stereo not given)	208%	14µM*	7%	-8%	0%
Cc1ccccc1N/N=C/c1sc(=O)n(Cc2cccc(C(=O)O)c2)c1Cl	-25%	-13%	10µM*	-11%	-11%
CC(C)C(NS(=O)(=O)c1cccs1)C(=O)NCc1ccc2c(c1)OCO2 (stereo not given)	40µM*	-1%	0%	-1%	-1%
CCCC1O[C@@H]2C[C@H]3[C@@H]4CCC5=CC(=O)C=C[C@]5(C)[C@H]4[C@@H](O)C[C@]3(C)[C@]2(C(=O)CO)O1 (stereo not given in full)	67%	1%	-1%	-9%[18.4 µM]	-3%
COc1cc(C=C2CN(C)C(=O)C2=O)ccc1O	/	?	/	-21%	/
CC#CC#Cc1cccc(=O)o1	-7%	-10%	20µM*	-5%	3%
Cc1oc(-c2ccc(C(=O)NCCCOC(C)C)cc2)nc1CS(=O)(=O)c1ccccc1	/	/	?	/	3%
CCOc1cc(/C=C2\CN(C)C/C(=C\c3ccc(O)c(OCC)c3)C2=O)ccc1O	28%	-3%	13µM*	-7%	2%
